# About 410 targets per protein were measured; listed, in parts, are those with the strongest signals and a random draw of the rest.
# Assays:
# Test in all cases: glycan array binding signal (z-score within array); higher = stronger binding
# Settings in all cases: glycan notation: IUPAC condensed, linker removed
# [1] = target: Fuc(a1-2)Gal(b1-4)GlcNAc(b1-3)[Fuc(a1-2)Gal(b1-4)GlcNAc(b1-6)]GalNAc
# In short: (§1)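 Negative Z-scores can be read as non-binding. The Z-score is calculated within each array and then averaged across arrays of one protein sequence at different concentrations or buffers and across linkers. Arrays, 3228 in all, were curated from the Consortium for Functional Glycomics database and kept only where the protein sequence was available.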
# [2] = target: Fuc(a1-2)Gal(b1-4)[Fuc(a1-3)]GlcNAc(b1-3)Gal(b1-4)[Fuc(a1-3)]GlcNAc(b1-3)Gal(b1-4)[Fuc(a1-3)]GlcNAc
# In short: as §1
# [3] = target: Fuc(a1-2)[Gal(a1-3)]Gal(b1-4)[Fuc(a1-3)]GlcNAc
# In short: as §1
# [4] = target: Fuc(a1-2)[GalNAc(a1-3)]Gal(b1-3)GlcNAc(b1-3)GalNAc
# In short: as §1
# [5] = target: Fuc(a1-2)[GalNAc(a1-3)]Gal(b1-4)Glc
# In short: as §1
# [6] = target: Fuc(a1-2)[GalNAc(a1-3)]Gal(b1-4)GlcNAc(b1-3)[Fuc(a1-2)[GalNAc(a1-3)]Gal(b1-4)GlcNAc(b1-6)]GalNAc
# In short: as §1
# [7] = target: Fuc(a1-3)[Gal(b1-4)]Glc6S
# In short: as §1
# [8] = target: Fuc(a1-3)[Gal3S(b1-4)]GlcNAc
# In short: as §1
# [9] = target: Fuc(a1-3)[GalNAc(b1-4)]GlcNAc6S
# In short: as §1
# [10] = target: Gal(a1-3)Gal(b1-4)Glc
# In short: as §1
# [11] = target: Gal(a1-3)Gal(b1-4)GlcNAc(b1-6)GalNAc
# In short: as §1
# [12] = target: Gal(a1-3)[Gal(a1-4)]Gal(b1-4)GlcNAc
# In short: as §1
# [13] = target: Gal(b1-3)GalNAc(b1-4)Gal(b1-4)Glc
# In short: as §1
# [14] = target: Gal(b1-3)GlcNAc(b1-2)Man(a1-3)[GlcNAc(b1-4)][Gal(b1-3)GlcNAc(b1-2)Man(a1-6)]Man(b1-4)GlcNAc(b1-4)GlcNAc
# In short: as §1
# [15] = target: Gal(b1-3)[Fuc(a1-4)]GlcNAc(b1-3)Gal(b1-4)[Fuc(a1-3)]GlcNAc
# In short: as §1
# [16] = target: Gal(b1-4)GalNAc(a1-3)[Fuc(a1-2)]Gal(b1-4)GlcNAc
# In short: as §1
# [17] = target: Gal(b1-4)Glc6S
# In short: as §1
# [18] = target: Gal(b1-4)GlcNAc(b1-2)Man(a1-6)[Man(a1-3)]Man(b1-4)GlcNAc(b1-4)GlcNAc
# In short: as §1
# [19] = target: Gal(b1-4)GlcNAc(b1-2)[Gal(b1-4)GlcNAc(b1-6)]Man(a1-6)[Gal(b1-4)GlcNAc(b1-2)Man(a1-3)]Man(b1-4)GlcNAc(b1-4)[Fuc(a1-6)]GlcNAc
# In short: as §1
# [20] = target: Gal(b1-4)GlcNAc(b1-2)[Gal(b1-4)GlcNAc(b1-6)]Man(a1-6)[GlcNAc(b1-4)][Gal(b1-4)GlcNAc(b1-2)Man(a1-3)]Man(b1-4)GlcNAc(b1-4)GlcNAc
# In short: as §1
# [21] = target: Gal(b1-4)GlcNAc(b1-3)Gal(b1-4)GlcNAc(b1-3)Gal(b1-4)GlcNAc(b1-3)Gal(b1-4)GlcNAc(b1-2)[Gal(b1-4)GlcNAc(b1-3)Gal(b1-4)GlcNAc(b1-3)Gal(b1-4)GlcNAc(b1-3)Gal(b1-4)GlcNAc(b1-6)]Man(a1-6)[Gal(b1-4)GlcNAc(b1-3)Gal(b1-4)GlcNAc(b1-3)Gal(b1-4)GlcNAc(b1-3)Gal(b1-4)GlcNAc(b1-2)Man(a1-3)]Man(b1-4)GlcNAc(b1-4)[Fuc(a1-6)]GlcNAc
# In short: as §1
# [22] = target: Gal3S(b1-4)[Fuc(a1-3)]GlcNAc6S
# In short: as §1
# [23] = target: Gal3S6S(b1-4)GlcNAc6S
# In short: as §1
# [24] = target: Gal4S(b1-4)GlcNAc
# In short: as §1
# [25] = target: Gal4S6S(b1-4)GlcNAc
# In short: as §1
# [26] = target: Gal6S(b1-3)GlcNAc6S
# In short: as §1
# [27] = target: GalNAc(b1-4)GlcNAc
# In short: as §1
# [28] = target: GalNAc(b1-4)GlcNAc6S
# In short: as §1
# [29] = target: GalNAc6S(b1-4)GlcNAc
# In short: as §1
# [30] = target: GlcNAc(b1-2)Man(a1-3)[GlcNAc(b1-2)Man(a1-6)]Man(b1-4)GlcNAc(b1-4)GlcNAc
# In short: as §1
binder,measurement,setting,value
"AT1G73650(15) (Arabidopsis thaliana), F4HRY1 (protein) MGTVLDSHFLALTAIVTVIYQFIFFVITALFKFDQVTDFAGSTNFVILAVLTLVLKASWHFRQIVLTLLVVVWGLRLGIFLLMETRILQWGEDRRFDEQRGNIVRLIIFWTLQAVWVWTVSLPLTLVNASDGGGSLKPADVIGWTMETWVFGFLIEAAADQQKLSFKNSPENRGKWCDVGVWKYSRHPNYFGEMETLLWWGIFVAASPVLEGAEYLVIFGPLFLTLLLLFVSGIPLLEASADKKHGNSGAYRSYKKTTSPLILFPRGVYGNLPGWFKTVFLFEFPFYSRNLPQEGRLQNSKEKEVKDD",glycan array binding signal (z-score),[1],2.33
same,glycan array binding signal (z-score),[2],-0.048
same,glycan array binding signal (z-score),[3],-0.438
same,glycan array binding signal (z-score),[4],0.226
same,glycan array binding signal (z-score),[5],-0.567
same,glycan array binding signal (z-score),[6],-0.573
same,glycan array binding signal (z-score),[7],2.65
same,glycan array binding signal (z-score),[8],3.17
same,glycan array binding signal (z-score),[9],-0.217
same,glycan array binding signal (z-score),[10],3.4
same,glycan array binding signal (z-score),[11],-0.542
same,glycan array binding signal (z-score),[12],3.43
same,glycan array binding signal (z-score),[13],3.21
same,glycan array binding signal (z-score),[14],-0.213
same,glycan array binding signal (z-score),[15],-0.287
same,glycan array binding signal (z-score),[16],-0.354
same,glycan array binding signal (z-score),[17],2.95
same,glycan array binding signal (z-score),[18],-0.586
same,glycan array binding signal (z-score),[19],1.65
same,glycan array binding signal (z-score),[20],-0.494
same,glycan array binding signal (z-score),[21],-0.173
same,glycan array binding signal (z-score),[22],1.88
same,glycan array binding signal (z-score),[23],0.919
same,glycan array binding signal (z-score),[24],-0.333
same,glycan array binding signal (z-score),[25],-0.444
same,glycan array binding signal (z-score),[26],-0.282
same,glycan array binding signal (z-score),[27],4.01
same,glycan array binding signal (z-score),[28],-0.402
same,glycan array binding signal (z-score),[29],0.513
same,glycan array binding signal (z-score),[30],-0.569

# Reference: the supplement of paper PMC8728848
